Measurements reported in the supplement of paper PMC10849652.
Targets with a hit are over-represented here; the source holds about 8,800 in all. About 0.5% of all pairs of compound and target were hits.

How the values were obtained:
Assay in all cases: log2 fold change, soluble protein after heating vs DMSO (PISA); higher = thermal stabilisation; K562 lysate, 10 uM; active = over 0.2 and 3.5 SD of the protein, either way, in both replicates (recomputed)
[1] = compound: C1=CC=C(C=C1)[C@H](COC2=CC3=C(C=C2)NC(=O)N3)NC(=O)C4=CC=CN(C4=O)CC5=CC(=C(C=C5)F)F
Outline: (§1)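 K562 pellets were dounce-homogenised in PBS pH 7.4 containing 1 mM MgCl2, and the crude extract, at 1 mg/mL protein, was exposed to 10 μM compound for 30 min. Aliquots were heated for 3 min across 48°C-58°C, pooled, brought to 0.5% NP-40 at 4°C and spun at 21,000xg for 90 min, with the supernatant taken as soluble protein. TMTpro 16plex LC-MS/MS with equalised channel sums quantified that protein. Values are log-two fold changes in thermal stability relative to solvent controls, taken from duplicates.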

[2] = compound: CC1=C(SC2=C1C(=N[C@H](C3=NN=C(N32)C)CC(=O)N)C4=CC=C(C=C4)Cl)C
Outline: as §1

[3] = compound: CC1=C2C(=CC=C1)N=C(N(C2=O)C3=CC=CC=C3C)CN4C=NC5=C(N=CN=C54)N
Outline: as §1

[4] = compound: Cc1sc2c(c1C)C(c1ccc(Cl)cc1)=N[C@@H](CC(=O)OC(C)(C)C)c1nnc(C)n1-2
Outline: as §1

[5] = compound: c1ccc([C@@H]2C[C@H]2NC2CCNCC2)cc1
Outline: as §1

Measured: log2 fold change

TLK2 isoform 2 (UniProt Q86UE8)
inactive: [1] 0.014 | [2] -0.027 | [3] 0.033 | [4] -0.015 | [5] -0.075

TPM4 (UniProt P67936)
inactive: [1] -0.003 | [2] 0.057 | [3] -0.021 | [4] -0.025 | [5] -0.04

TTC27 (UniProt Q6P3X3)
inactive: [1] -0.039 | [2] -0.021 | [3] 0.028 | [4] -0.019 | [5] 0.032

UBE4A isoform 2 (UniProt Q14139)
inactive: [1] -0.016 | [2] -0.041 | [3] 0.003 | [4] 0.043 | [5] 0.051

TIAL1 isoform 2 (UniProt Q01085)
inactive: [1] 0.068 | [2] 0.017 | [3] -0.02 | [4] 0.031 | [5] -0.021

TXNIP (UniProt Q9H3M7)
inactive: [1] 0.056 | [2] 0.005 | [3] 0.029 | [4] 0.016 | [5] 0.087

TUBGCP2 isoform 4 (UniProt Q9BSJ2)
inactive: [1] 0.009 | [2] -0.015 | [3] 0.035 | [4] 0.018 | [5] 0.097

TMEM199 (UniProt Q8N511)
Sequence of UniProt Q8N511 (Q8N511 whole entry, looked up): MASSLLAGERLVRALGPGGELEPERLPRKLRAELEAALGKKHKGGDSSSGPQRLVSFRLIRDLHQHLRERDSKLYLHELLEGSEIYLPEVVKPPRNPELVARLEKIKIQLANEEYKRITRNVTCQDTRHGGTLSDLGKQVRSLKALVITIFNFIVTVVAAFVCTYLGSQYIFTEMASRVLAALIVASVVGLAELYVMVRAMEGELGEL
inactive: [1] 0.005 | [2] -0.002 | [3] 0.07 | [4] -0.046 | [5] -0.029

TRAF2 isoform 2 (UniProt Q12933)
inactive: [1] -0.006 | [2] 0.005 | [3] -0.005 | [4] -0.002 | [5] -0.015

TROAP (UniProt Q12815)
inactive: [1] -0.008 | [2] 0.12 | [3] 0.024 | [4] 0.057 | [5] 0.096

TLE3 isoform 4 (UniProt Q04726)
inactive: [1] 0.01 | [2] -0.033 | [3] 0.024 | [4] 0.025 | [5] 0.007

TUBE1 (UniProt Q9UJT0)
inactive: [1] -0.019 | [2] 0.003 | [3] 0.019 | [4] -0.064 | [5] 0.107

UBXN10 (UniProt Q96LJ8)
inactive: [1] -0.032 | [2] 0.048 | [3] 0.056 | [4] 0.095 | [5] 0.022

TRA2A (UniProt Q13595)
inactive: [1] -0.076 | [2] 0.065 | [3] 0.034 | [4] -0.054 | [5] 0.004

TMPO (UniProt P42166)
inactive: [1] -0.013 | [2] 0.015 | [3] 0.015 | [4] 0.011 | [5] 0.059

UBR3 isoform 4 (UniProt Q6ZT12)
inactive: [1] -0.027 | [2] -0.032 | [3] 0.009 | [4] -0.016 | [5] 0.076

TFIP11 (UniProt Q9UBB9)
inactive: [1] -0.033 | [2] -0.022 | [3] 0.007 | [4] -0.002 | [5] 0.044

TP53RK (UniProt Q96S44)
inactive: [1] 0.013 | [2] 0.021 | [3] -0.003 | [4] 0.073 | [5] 0.09

THADA (UniProt Q6YHU6)
Sequence of UniProt Q6YHU6 (Q6YHU6 whole entry, looked up): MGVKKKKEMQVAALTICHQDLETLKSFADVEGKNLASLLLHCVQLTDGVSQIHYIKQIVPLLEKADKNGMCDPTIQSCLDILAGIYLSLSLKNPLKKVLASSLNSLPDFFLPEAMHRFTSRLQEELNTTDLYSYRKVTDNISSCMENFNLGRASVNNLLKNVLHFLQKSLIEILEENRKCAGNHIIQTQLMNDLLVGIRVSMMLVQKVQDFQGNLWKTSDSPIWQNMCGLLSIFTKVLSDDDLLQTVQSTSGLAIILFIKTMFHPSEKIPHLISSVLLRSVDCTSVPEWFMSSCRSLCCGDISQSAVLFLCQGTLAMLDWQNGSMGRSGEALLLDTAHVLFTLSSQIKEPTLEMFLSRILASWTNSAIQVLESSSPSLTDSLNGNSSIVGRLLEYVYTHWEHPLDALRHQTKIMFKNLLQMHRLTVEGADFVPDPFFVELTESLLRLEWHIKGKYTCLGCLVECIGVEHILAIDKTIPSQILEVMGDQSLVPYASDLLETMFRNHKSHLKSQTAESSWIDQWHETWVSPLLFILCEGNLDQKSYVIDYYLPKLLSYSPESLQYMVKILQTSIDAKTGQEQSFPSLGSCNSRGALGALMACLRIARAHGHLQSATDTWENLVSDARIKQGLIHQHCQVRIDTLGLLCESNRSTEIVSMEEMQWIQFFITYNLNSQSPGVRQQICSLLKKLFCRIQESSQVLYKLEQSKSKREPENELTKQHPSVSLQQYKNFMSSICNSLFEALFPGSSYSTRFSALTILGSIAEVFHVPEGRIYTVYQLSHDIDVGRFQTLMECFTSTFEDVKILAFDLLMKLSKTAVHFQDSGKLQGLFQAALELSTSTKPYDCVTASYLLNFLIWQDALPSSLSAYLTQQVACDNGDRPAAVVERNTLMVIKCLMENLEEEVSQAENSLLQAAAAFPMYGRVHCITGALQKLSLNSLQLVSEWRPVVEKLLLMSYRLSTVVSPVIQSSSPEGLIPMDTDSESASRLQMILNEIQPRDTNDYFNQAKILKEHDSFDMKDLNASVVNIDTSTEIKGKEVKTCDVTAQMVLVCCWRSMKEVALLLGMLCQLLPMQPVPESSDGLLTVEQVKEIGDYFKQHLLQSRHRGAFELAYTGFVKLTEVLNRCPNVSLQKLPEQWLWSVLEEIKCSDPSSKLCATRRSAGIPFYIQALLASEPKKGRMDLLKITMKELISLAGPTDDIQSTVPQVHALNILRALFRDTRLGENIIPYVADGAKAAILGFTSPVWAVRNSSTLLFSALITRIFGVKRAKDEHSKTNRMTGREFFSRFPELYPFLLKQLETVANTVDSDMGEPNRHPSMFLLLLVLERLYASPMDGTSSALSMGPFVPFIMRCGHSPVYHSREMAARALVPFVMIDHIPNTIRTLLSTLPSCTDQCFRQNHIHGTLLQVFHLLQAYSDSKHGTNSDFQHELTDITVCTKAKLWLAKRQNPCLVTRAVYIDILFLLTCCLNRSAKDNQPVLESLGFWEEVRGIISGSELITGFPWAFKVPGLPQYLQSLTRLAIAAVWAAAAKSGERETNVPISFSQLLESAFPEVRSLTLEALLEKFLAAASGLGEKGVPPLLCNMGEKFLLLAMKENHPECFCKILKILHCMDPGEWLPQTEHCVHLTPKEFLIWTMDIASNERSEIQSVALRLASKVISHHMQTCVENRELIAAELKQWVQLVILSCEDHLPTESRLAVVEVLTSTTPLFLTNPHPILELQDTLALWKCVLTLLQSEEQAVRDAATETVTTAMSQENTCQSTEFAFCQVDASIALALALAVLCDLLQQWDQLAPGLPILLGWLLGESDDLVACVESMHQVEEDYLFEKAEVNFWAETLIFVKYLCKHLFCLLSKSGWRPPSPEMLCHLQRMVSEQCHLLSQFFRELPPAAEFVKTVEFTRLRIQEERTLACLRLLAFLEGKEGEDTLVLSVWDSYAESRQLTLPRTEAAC
inactive: [1] -0.028 | [2] -0.016 | [3] 0.069 | [4] 0.007 | [5] 0.028

UBR5 (UniProt O95071)
Sequence of UniProt O95071 (O95071 whole entry, looked up): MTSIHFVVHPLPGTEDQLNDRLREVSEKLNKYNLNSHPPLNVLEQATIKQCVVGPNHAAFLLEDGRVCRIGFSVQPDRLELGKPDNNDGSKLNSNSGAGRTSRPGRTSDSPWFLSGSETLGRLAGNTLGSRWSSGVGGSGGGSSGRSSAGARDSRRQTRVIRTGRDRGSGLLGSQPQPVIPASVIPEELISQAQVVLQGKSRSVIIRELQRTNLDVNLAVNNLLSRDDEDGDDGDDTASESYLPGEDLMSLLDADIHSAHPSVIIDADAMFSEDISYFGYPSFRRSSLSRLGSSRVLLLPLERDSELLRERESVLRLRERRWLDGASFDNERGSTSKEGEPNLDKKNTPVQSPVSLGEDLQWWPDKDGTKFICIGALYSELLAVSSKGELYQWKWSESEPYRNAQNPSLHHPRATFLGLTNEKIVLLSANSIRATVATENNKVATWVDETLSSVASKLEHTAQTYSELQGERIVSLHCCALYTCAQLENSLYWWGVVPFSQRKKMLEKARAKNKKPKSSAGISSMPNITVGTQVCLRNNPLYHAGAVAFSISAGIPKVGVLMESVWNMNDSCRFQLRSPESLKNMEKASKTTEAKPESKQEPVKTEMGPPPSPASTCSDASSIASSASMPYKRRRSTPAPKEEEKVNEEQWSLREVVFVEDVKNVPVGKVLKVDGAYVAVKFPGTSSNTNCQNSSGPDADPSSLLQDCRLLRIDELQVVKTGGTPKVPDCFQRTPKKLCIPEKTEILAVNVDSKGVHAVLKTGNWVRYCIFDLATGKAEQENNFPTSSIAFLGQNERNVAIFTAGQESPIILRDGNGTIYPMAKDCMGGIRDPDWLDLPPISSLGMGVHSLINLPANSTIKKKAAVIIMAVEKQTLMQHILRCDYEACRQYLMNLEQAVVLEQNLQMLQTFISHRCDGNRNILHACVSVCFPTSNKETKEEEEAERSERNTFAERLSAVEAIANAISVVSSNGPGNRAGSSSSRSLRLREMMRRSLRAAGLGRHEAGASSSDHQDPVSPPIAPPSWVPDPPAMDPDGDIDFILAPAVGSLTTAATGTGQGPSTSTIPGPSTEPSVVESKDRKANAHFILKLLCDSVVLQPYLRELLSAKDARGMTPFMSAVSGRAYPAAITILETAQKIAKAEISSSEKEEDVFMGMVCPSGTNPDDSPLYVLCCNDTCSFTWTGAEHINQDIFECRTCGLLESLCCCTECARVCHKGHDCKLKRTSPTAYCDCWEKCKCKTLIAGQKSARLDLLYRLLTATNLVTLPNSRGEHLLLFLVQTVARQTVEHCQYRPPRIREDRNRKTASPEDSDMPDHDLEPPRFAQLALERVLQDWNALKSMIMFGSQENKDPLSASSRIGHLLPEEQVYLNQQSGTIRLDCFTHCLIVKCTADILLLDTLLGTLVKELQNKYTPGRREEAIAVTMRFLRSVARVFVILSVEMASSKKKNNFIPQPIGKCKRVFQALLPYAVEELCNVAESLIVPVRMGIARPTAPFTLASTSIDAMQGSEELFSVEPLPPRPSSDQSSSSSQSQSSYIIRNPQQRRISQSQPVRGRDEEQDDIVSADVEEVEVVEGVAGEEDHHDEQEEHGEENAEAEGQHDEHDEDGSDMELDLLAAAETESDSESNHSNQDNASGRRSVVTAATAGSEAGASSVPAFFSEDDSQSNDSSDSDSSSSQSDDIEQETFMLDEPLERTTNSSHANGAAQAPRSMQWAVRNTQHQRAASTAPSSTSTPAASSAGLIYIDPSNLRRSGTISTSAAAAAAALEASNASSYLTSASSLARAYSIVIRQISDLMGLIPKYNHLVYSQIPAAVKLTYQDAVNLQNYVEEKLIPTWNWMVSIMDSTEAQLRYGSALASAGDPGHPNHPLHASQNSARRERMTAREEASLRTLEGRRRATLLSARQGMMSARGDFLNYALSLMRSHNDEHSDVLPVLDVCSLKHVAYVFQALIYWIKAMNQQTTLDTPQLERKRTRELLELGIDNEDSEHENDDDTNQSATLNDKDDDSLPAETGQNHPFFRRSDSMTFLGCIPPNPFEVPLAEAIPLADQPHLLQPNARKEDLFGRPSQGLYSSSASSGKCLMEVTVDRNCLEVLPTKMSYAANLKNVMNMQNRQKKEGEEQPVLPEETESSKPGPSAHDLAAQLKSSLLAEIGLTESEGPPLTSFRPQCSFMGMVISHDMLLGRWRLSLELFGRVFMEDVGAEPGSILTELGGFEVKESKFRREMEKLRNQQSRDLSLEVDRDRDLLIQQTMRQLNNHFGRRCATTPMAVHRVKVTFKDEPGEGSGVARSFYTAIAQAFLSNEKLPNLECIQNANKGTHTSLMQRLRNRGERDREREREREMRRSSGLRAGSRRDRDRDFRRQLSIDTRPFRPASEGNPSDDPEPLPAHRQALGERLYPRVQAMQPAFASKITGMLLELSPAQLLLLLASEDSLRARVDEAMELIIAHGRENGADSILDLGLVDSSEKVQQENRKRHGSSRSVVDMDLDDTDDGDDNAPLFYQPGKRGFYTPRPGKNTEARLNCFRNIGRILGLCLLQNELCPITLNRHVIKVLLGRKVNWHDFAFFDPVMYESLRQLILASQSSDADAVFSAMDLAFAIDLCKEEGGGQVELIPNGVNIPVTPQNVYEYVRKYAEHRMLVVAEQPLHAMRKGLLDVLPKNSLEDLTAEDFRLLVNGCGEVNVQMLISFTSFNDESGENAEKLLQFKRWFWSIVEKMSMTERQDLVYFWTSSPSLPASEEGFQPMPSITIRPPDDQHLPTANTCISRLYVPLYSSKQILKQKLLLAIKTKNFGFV
inactive: [1] -0.011 | [2] 0.012 | [3] 0.012 | [4] -0.018 | [5] 0.01

UBXN2B (UniProt Q14CS0)
inactive: [1] 0.028 | [2] -0.03 | [3] 0.019 | [4] 0.042 | [5] 0.014

TTK (UniProt P33981)
inactive: [1] -0.016 | [2] -0.003 | [3] 0.068 | [4] 0.02 | [5] 0.003

UBL4A (UniProt P11441)
Sequence of UniProt P11441 (P11441 whole entry, looked up): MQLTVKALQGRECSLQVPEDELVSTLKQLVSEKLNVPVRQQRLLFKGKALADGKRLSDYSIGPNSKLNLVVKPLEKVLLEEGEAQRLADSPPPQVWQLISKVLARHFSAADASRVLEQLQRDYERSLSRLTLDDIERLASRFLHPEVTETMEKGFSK
inactive: [1] -0.029 | [2] -0.003 | [3] -0.017 | [4] 0.142 | [5] 0.073

TPST2 (UniProt O60704)
inactive: [1] -0.034 | [2] 0.021 | [3] -0.028 | [4] -0.054 | [5] -0.384
